Source: PubChem BioAssay AID588342 (National Center for Advancing Translational Sciences (NCATS), 2011)
Where “and” joins values, the source holds several entries; their conditions need not be identical. Identical values can stand only once. In all, about 360,000 compounds went through this assay and about 25,000 (6.9%) were called active. About 9% were inconclusive and are not listed. Calls come from the whole dose curve; as a rule, active = well fitted inhibition curve with a large enough effect; inconclusive = small, poorly fitted or top-dose-only effect; inactive = flat fitted curve, though single readings scatter. This excerpt belongs to a sample that is enriched for actives. More than one record can exist for a structure, and the calls need not agree.

The molecules below were run against Luciferin 4-monooxygenase (Photinus pyralis) (UniProt P08659) (assay: qHTS profiling assay for firefly luciferase inhibitor/activator using purifed enzyme and Km concentrations of substrates (counterscreen for miR-21 project)). Settings: purified FLuc, luminescence inhibition; series mostly up to 57.5 µM; activity change, negative = inhibition: at the top concentration.
In short: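 Purified P. pyralis luciferase (10nM final) with 10uM D-luciferin and 10uM ATP (Km levels) in 50mM Tris acetate pH 7.5, 10mM Mg acetate, 0.01% Tween-20, 0.05% BSA; qHTS 6-point titration, ~60 µM downward; luminescence read.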
Note: nearly all actives have a fitted effect of over 55% in size.
Potency is the fitted concentration of half-maximal effect.
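Throughout, for activity change, negative = inhibition: plate controls were vehicle for no effect and reference inhibitor for full effect.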

Sequence of Luciferin 4-monooxygenase (Photinus pyralis) (P08659 whole entry, looked up): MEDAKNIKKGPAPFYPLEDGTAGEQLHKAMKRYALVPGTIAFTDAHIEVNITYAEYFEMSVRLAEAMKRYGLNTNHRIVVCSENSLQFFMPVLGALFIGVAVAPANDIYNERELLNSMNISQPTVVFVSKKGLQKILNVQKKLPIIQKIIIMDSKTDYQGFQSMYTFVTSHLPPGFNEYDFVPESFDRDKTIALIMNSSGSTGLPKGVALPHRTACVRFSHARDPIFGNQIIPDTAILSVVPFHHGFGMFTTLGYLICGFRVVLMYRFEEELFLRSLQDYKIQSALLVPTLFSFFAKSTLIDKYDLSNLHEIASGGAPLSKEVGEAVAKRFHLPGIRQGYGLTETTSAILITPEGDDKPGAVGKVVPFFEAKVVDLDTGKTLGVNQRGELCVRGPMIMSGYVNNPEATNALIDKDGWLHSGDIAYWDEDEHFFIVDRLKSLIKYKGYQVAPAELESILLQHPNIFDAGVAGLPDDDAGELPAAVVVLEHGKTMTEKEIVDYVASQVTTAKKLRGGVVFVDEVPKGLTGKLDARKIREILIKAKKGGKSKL

| Compound | activity change, negative = inhibition | Potency |
| --- | --- | --- |
| COc1ccc(-n2nc(C(=O)NCC(=O)N3CCCCCC3)c3ccccc3c2=O)cc1Cl | – | 3.38 µM (active) |
| Cc1ccccc1NC(=O)NCc1ccco1 | -3.59% (inactive) | – |
| Cc1ccc(OCC(=O)NCCCNC(=O)c2cccnc2)cc1C | -0.246% (inactive) | – |
| Cc1ccc2[nH]cc(CCCN3C(=O)c4ccccc4C3=O)c2c1 | -19.3% (inactive) | – |
| Cc1ccc(C)c(CNC(=O)c2cc3ccccn3n2)c1 | -5.12% (inactive) | – |
| Cc1ccccc1CNC(=O)CCc1cn(Cc2ccccc2C)c2ccccc12 | -9.27% (inactive) | – |
| CC(=O)c1ccc(NC(=O)C2CCN(S(=O)(=O)c3c(C)noc3/C=C/c3ccc(C)cc3)CC2)cc1 | 1.25% (inactive) | – |
| Cc1ccc(S(=O)(=O)CCC(=O)OCC(=O)NCCc2ccc(S(N)(=O)=O)cc2)cc1 | 0.363% (inactive) | – |
| CCOc1ccc2oc(=O)cc(CN3CCN(C(=O)c4ccc(F)cc4)CC3)c2c1 | -5.98% (inactive) | – |
| CCOC(=O)c1ccc(N2C(=O)c3n[nH]c(-c4ccco4)c3C2c2ccc(O)cc2)cc1 (stereo not drawn) | -11.5% (inactive) | – |
| CCCCCn1c(CCNC(=O)c2ccc(F)cc2)nc2ccccc21 | -3.86% (inactive) | – |
| Cc1ccnc(NC(=O)c2ccc(NC(=O)c3ccco3)cc2)c1 | – | 10.7 µM (active) |
| CCNc1nc(SCCOc2ccccc2)nc(N(C)C)n1 | -13.8% (inactive) | – |
| C=CCNC(=O)c1ccccc1NC(=O)c1ccc(Cl)c(S(=O)(=O)Nc2cccc(C)c2C)c1 | 3.15% (inactive) | – |
| CCOc1ccc(CCNC(=O)c2c(C)oc3ncn(C)c(=O)c23)cc1 | -15.7% (inactive) | – |
| O=C(NC(=S)NC1CCCCC1)c1ccc(Cl)cc1 | -18.8% (inactive) | – |
| COc1ccccc1Nc1c2c(nc3ccc(NC(=O)/C=C/c4cc(OC)c(OC)c(OC)c4)cc13)CCCC2 | 22.1% (inactive) | – |
| CCc1nnc(NC(=O)c2cc(S(=O)(=O)N3CCCCC3)ccc2C)s1 | 3.35% (inactive) | – |
| O=C(Nc1cc(C(F)(F)F)ccc1Cl)c1cc2nc(-c3ccc4c(c3)OCO4)cc(C(F)(F)F)n2n1 | 4.73% (inactive) | – |
| COc1ccc(/C=N/OCC(=O)N(Cc2ccccc2)c2ccccc2C(=O)O)cc1 | 1.35% (inactive) | – |
| COc1ccccc1N=Cc1c(O)c2ccccc2oc1=O | – | 1.9 µM (active) |
| COc1ccc(N2CCN(Cc3nc4c(c(=O)[nH]c(=O)n4C)n3Cc3ccc(Cl)cc3)CC2)cc1 | -1.19% (inactive) | – |

| Compound | activity change, negative = inhibition | Potency |
| --- | --- | --- |
| CCOC(=O)[C@H]1[C@H]2COc3cc(OC)ccc3[C@@H]2N2C(=O)N(c3ccc(Br)cc3)C(=O)[C@@]12C | 2.63% (inactive) | – |
| CC(C)c1ccc(NC(=O)c2ccc3c(O)c(S(=O)(=O)c4ccccc4)c(=O)[nH]c3c2)cc1 | – | 1.51 µM (active) |
| Fc1ccc(CSc2nnc(-c3cc4c(s3)-c3ccccc3CC4)o2)cc1 | -1.05% (inactive) | – |
| COc1ccc(N2CCN(C(=O)CSCc3nc(-c4ccccc4Cl)oc3C)CC2)cc1 | -11.4% (inactive) | – |
| CCOC(=O)C1C(=O)C=C(c2ccc(OC)cc2)CC1c1ccco1 (stereo not drawn) | – | 13.5 µM (active) |
| O.O.O.O=S(=O)([O-])OC[C@H]1O[C@@H](O[C@]2(COS(=O)(=O)[O-])O[C@H](OS(=O)(=O)[O-])[C@@H](OS(=O)(=O)[O-])[C@@H]2OS(=O)(=O)[O-])[C@H](OS(=O)(=O)[O-])[C@@H](OS(=O)(=O)[O-])[C@@H]1OS(=O)(=O)[O-].[Al] | 3.26% (inactive) | – |
| Cc1ccc(-c2cn3cc(C)ccc3n2)cc1 | – | 0.107 µM (active) |
| COc1ccc(C=C(C#N)C#N)c(CSc2ccccn2)c1 | 2.03% (inactive) | – |
| COc1ccc(Cl)cc1NC(=O)COc1ccc2c(c1)OCO2 | 1.56% (inactive) | – |
| CN1CCN(c2oc(-c3ccc(COc4ccc(Cl)cc4)o3)nc2C#N)CC1 | -1.14% (inactive) | – |
| Cc1ccccc1-n1c(C)cc(/C=C2\NC(=O)NC2=O)c1C | – | 1.9 µM (active) |
| Cc1ccc(OC(=O)c2c(C)nn(-c3ccccc3)c2C)cc1 | – | 13.5 µM (active) |
| O=C(NCCc1c[nH]c2ccccc12)c1cc2ccccc2oc1=O | – | 16.9 µM (active) |
| Cc1ccc(C)c(Cn2c(=O)n(CCC(=O)NCc3ccc4c(c3)OCO4)c(=O)c3sccc32)c1 | 1.45% (inactive) | – |
| O=C(OCc1ccc([N+](=O)[O-])cc1)c1ccccn1 | -0.663% (inactive) | – |
| Cc1ccccc1C(=O)N1CCN(c2ccc(NC(=O)c3cccs3)cc2)CC1 | -1.16% (inactive) | – |
| Clc1ccc(Cc2nnc(-c3cccs3)o2)cc1 | – | 19 µM (active) |
| COc1cc(CN2CCC(C(N)=O)CC2)ccc1OCc1ccccc1 | – | 10.7 µM (active) |
| O=C(Nc1nnc(S(=O)(=O)N2CCCCCC2)s1)c1cccc(Br)c1 | – | inactive and 26.9 µM (active) |
| CCCCC(=O)Nc1ccc2c(c1)OCCO2 | – | 21.3 µM (active) |
| CCn1cc2nc(SCc3cccc(F)c3)n(CCc3ccccc3)c(=O)c2n1 | -12.6% (inactive) | – |
| O=C(CSCc1ccc(Cl)cc1)N1CCCCC1 | – | 16.9 µM (active) |

| Compound | activity change, negative = inhibition | Potency |
| --- | --- | --- |
| CCc1ccc2c(c1)cc(CN(C(=S)Nc1ccccc1Cl)C1CC1)c1nnnn12 | 3.26% (inactive) | – |
| O=C(O)CCCCCCCCc1cn(CN2C(=O)c3ccccc3C2=O)nn1 | -0.842% (inactive) | – |
| C/C(=N\NS(=O)(=O)c1ccc(Br)cc1)c1cccs1 | -1.87% (inactive) | – |
| COc1ccc(C(=O)NC(=S)NNC(=O)c2c(-c3ccccc3)noc2C)cc1 | -0.585% (inactive) | – |
| CC1(C)O[C@@H]2[C@H](O1)[C@@H](CO)O[C@H]2n1c(N2CCCCC2)nc2c(N)ncnc21 | -1.84% (inactive) | – |
| CCOCCCNC(=O)c1c(NC(=O)c2nc(SC)ncc2Cl)sc2c1CCCC2 | -1.87% (inactive) | – |
| CCOC(=O)c1c(CNCc2ccccc2F)c2sc(C)cc2n1C | -1.74% (inactive) | – |
| Clc1ccc(CSc2nnc(/C=C/c3ccccc3)o2)c(Cl)c1 | 7.83% (inactive) | – |
| CC1=C(C(=O)OCC(C)C)C(c2ccc(OCc3ccccc3)cc2)N2C(=O)CCSC2=N1 (stereo not drawn) | -7.41% (inactive) | – |
| Cc1ccc(C2Nc3cccc4cccc(c34)N2)cc1 | – | 10.7 µM (active) |
| O=C(Nc1cccc2cccnc12)c1cccc(Cl)c1 | – | 15.1 µM (active) |
| COc1ccc(NC(=O)C(Br)C(C)C)cc1 (stereo not drawn) | -4.38% (inactive) | – |
| Cc1cc(C)c2oc(C(=O)Nc3c(C(=O)Nc4ccccc4)oc4ccccc34)cc(=O)c2c1 | -0.72% (inactive) | – |
| CCCNC(=O)C1CCN(c2nc3ccc(C)cc3[nH]2)CC1 | -13.2% (inactive) | – |
| COc1ccc(CNC(=O)Cc2ccc(-c3ccccc3)cc2)cc1OC | -1.07% (inactive) | – |
| O=C(CN(c1ccccc1)S(=O)(=O)c1ccc(Cl)cc1)Nc1ccccc1C(=O)N1CCCC1 | – | inactive |
| Cc1ccc(NC(=O)CN2C(=O)CC(C)Sc3ccccc32)c(C)c1 (stereo not drawn) | -9.71% (inactive) | – |
| CCN(CCCNC(=O)c1cc2cc3cc(OC)ccc3nc2s1)c1ccccc1 | -6.12% (inactive) | – |
| C=CCNC(=O)/C(=C\c1cccc([N+](=O)[O-])c1)NC(=O)c1ccccc1 | -1.02% (inactive) | – |
| COc1cc(OC)c(N(C)C(=O)c2cc3c(=O)oc4ccccc4c3s2)cc1Cl | -0.794% (inactive) | – |
| COC(=O)c1cccc(Cn2nnc3sc4c(c3c2=O)CCC(C(C)(C)C)C4)c1 (stereo not drawn) | 6.43% (inactive) | – |
| O=C(Nc1ncc([N+](=O)[O-])s1)C1COc2ccccc2O1 (stereo not drawn) | – | 21.3 µM (active) |

| Compound | activity change, negative = inhibition | Potency |
| --- | --- | --- |
| O=S(=O)(NCc1ccccc1Cl)c1cnc[nH]1 | -0.378% (inactive) | – |
| Cn1c(SCC(=O)N2CCCC2)nnc1-c1cccs1 | 0.337% (inactive) | – |
| CCOc1ccc(NC(=O)Nc2cc(C)on2)cc1 | -5.5% [at 2.3 µM] (inactive) | – |
| CCCc1nc2ccccc2c(=O)n1NC(=O)c1c(O)c2ccccc2[nH]c1=O | -1.3% (inactive) | – |
| O=C(CN1CCc2cc3c(cc2C1)OCCCO3)Nc1ccccc1 | -8.71% (inactive) | – |
| COc1ccc(OC)c(CNC(=O)CCc2nc(-c3cccs3)no2)c1 | 4.41% (inactive) | – |
| O=c1cc(COc2cccc(C(F)(F)F)c2)nc2sc3c(n12)CCCC3 | 4.49% (inactive) | – |
| CCOc1ccc(CNC(=O)c2ccc3nc(CC)c(CC)nc3c2)cc1OC | 2.17% (inactive) | – |
| CCOC(=O)C1CCN(c2c(Nc3cc(C)cc(C)c3)c(=O)c2=O)CC1 | -0.907% (inactive) | – |
| CCC1CCC2(CC1)NC(=O)N(CC(=O)Nc1ccc(OC)cc1)C2=O (stereo not drawn) | 0.329% (inactive) | – |
| CCOC(=O)c1ccc(Nc2cc(C)nc3nc(C)nn23)cc1 | 4.41% (inactive) | – |
| CCn1c2ccccc2c2nnc(N3CCN(c4cc(C)ccc4C)CC3)nc21 | -2.96% (inactive) | – |
| CNc1nc(Nc2ccc(C)c(Cl)c2)nc(N)c1[N+](=O)[O-] | – | 4.78 µM (active) |
| O=C(CSc1oc(-c2ccccc2)nc1S(=O)(=O)c1ccc(Br)cc1)NC1CCCCC1 | -1.57% (inactive) | – |
| COc1ccc(CNC(=O)C(=O)N2CCC3(CC2)OCCN3S(=O)(=O)c2ccc(C)cc2)cc1 | – | inactive |
| CCOc1cc(-c2nnc(SCC(=O)NC3CCCC3)nc2-c2ccc(OC)c(OCC)c2)ccc1OC | -2.08% (inactive) | – |
| COc1cccc(C(=O)OCc2cc(=O)oc3c(C)c(C)ccc23)c1OC | – | 16.9 µM (active) |
| CCc1ccc(C2CC(=O)c3c([nH]c(C(=O)OCc4ccc(C)cc4)c3C)C2)cc1 (stereo not drawn) | 0.719% (inactive) | – |
| Cc1occc1C(=O)Nc1cccc(Cn2cccn2)c1 | 4.82% (inactive) | – |
| CC(=O)c1nn(-c2cccc(Br)c2)cc1C(=O)c1cccc2ccccc12 | -2.37% (inactive) | – |
| CCOC(=O)c1ccc(NC2=CC(c3ccc(OCC)cc3)N(c3ccc(C(=O)OCC)cc3)C2=O)cc1 (stereo not drawn) | -7.59% (inactive) | – |
| Cc1cccc(OCC(=O)Nc2ccc(C(=O)O)cc2NC(=O)COc2cccc(C)c2)c1 | 0.888% (inactive) | – |

| Compound | activity change, negative = inhibition | Potency |
| --- | --- | --- |
| O=C(CSc1nnc(SCc2ccc(Cl)cc2)s1)N/N=C/c1ccccc1Cl | – | 6.01 µM (active) |
| O=C(NC1=NCCS1)c1ccc(Cl)s1 | – | 23.9 µM (active) |
| CC(=O)NC(Cc1c[nH]c2ccccc12)C(=O)O (stereo not drawn) | 5.21% (inactive) | – |
| COc1ccc(CCNC(=O)CCCn2c(=O)c3ccccc3n(Cc3ccc(F)cc3Cl)c2=O)cc1OC | 1.56% (inactive) | – |
| CCCCCCC(=O)Nc1nc(C)c(-c2csc(Nc3cc(Cl)ccc3OC)n2)s1 | 3.19% (inactive) | – |
| COc1ccccc1NC(=O)c1cc(S(=O)(=O)NCCc2ccccc2)ccc1F | -0.596% (inactive) | – |
| CCN1CCN(CCCNC(=O)c2cnn(-c3ccc(C)cc3C)c2C2CCN(C(=O)OC(C)(C)C)CC2)CC1 | -2.56% (inactive) | – |
| Cc1ccc2nc(COc3cccc(NC(=O)c4ccccc4Cl)c3)cc(=O)n2c1 | – | 10.7 µM (active) |
| CCOc1cc(CN2CCN(C(=O)CC(C)C)CC2)ccc1OC | -0.351% (inactive) | – |
| Cc1cccc(-c2noc(CCC(=O)NC3CCCC3)n2)c1 | -9.98% (inactive) | – |
| CN(C)c1ccc(NC(=S)N(CCc2ccccc2)C2CC(=O)N(c3c(Cl)cccc3Cl)C2=O)cc1 (stereo not drawn) | -2.16% (inactive) | – |
| CCOc1ccc(-c2cc(C)n3nc(C(=O)Nc4ccc(C)c(C)c4)cc3n2)cc1 | 2.77% (inactive) | – |
| O=C(Nc1ncccc1O)c1ccc(C(=O)c2ccccc2)cc1 | – | 26.9 µM (active) |
| CC(=O)Nc1ccc(NC(=O)C2CCCN(S(=O)(=O)c3ccc4c(c3)CCCC(=O)N4)C2)cc1 (stereo not drawn) | 3.09% (inactive) | – |
| COc1ccccc1/C=N/N1CCN(Cc2ccccc2Cl)CC1 | -1.85% (inactive) | – |
| O=[N+]([O-])c1ccccc1NCc1ccccc1Cl | -11.8% (inactive) | – |
| NC(=O)CSc1c[nH]c2ccccc12 | -10.3% (inactive) | – |
| O=C(Cn1ncc2c3ccccc3n(Cc3ccccc3)c2c1=O)NCCCN1CCOCC1 | 1.27% (inactive) | – |
| CCC1CCCCN1S(=O)(=O)c1ccc(NC(=O)c2cc(=O)c3ccccc3o2)cc1 (stereo not drawn) | -1.88% (inactive) | – |
| O=C(COC(=O)/C=C/c1cn(-c2ccccc2)nc1-c1cccnc1)Nc1ccc(Cl)cc1Cl | 5.4% (inactive) | – |
